# IEC-6 tox: kills IEC-6 intestinal cells in KLF5 counter-screen. IEC-6 cytotoxicity, luminescence viability. inhibition, % at 5 µM. 290,000 compounds, 0.78% hits. AID 1825;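 note: 0% = plate median of test compound wells and 100% = cytotoxic reference compound wells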
# APP transl inh: APP translation inhibition. SH-SY5Y APP 5'UTR-luciferase reporter, luminescence. inhibition, % at 2 µM. 190,000 compounds, 0.82% hits. AID 1285;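 active = inhibition above a set limit, derived from the sample mean plus 3 SD, cut at about 45% in these data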
# BaF3 tox: reduces parental Ba/F3 cell viability, JAK2V617F counter-screen; inhibition, % at 5.6 µM; 220,000 compounds, 1.1% hits; CellTiter-Glo ATP luminescence;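 active = inhibition above a per-campaign cutoff, the mean inhibition of all tested compounds plus 3 SD, cut at about 27% in these data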;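 note: 0% = DMSO wells and 100% = JAK Inhibitor I control wells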
# Ba/F3 V617F tox: lowers viability of Ba/F3 cells expressing EpoR and JAK2V617F | ATP luminescence | inhibition, % at 5.6 µM | 220,000 compounds, 1.1% hits;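 active = inhibition above the campaign mean plus 3 SD over all tested compounds, cut at about 24% in these data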;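 note: cytokine-independent growth of Ba/F3 cells driven by EpoR plus mutant JAK2; 0% = DMSO-treated cells and 100% = JAK inhibitor I control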
# KLF5 inh: suppresses KLF5 promoter-driven expression. DLD-1 KLF5 promoter-luciferase reporter, luminescence. inhibition, % at 5 µM. 290,000 compounds, 0.23% hits. AID 1700;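 active = inhibition above a per-plate limit of that plate's mean compound inhibition plus 3 SD, cut at about 60% in these data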;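 note: 0% = DMSO wells and 100% = LY294002 at 200 µM; higher means less KLF5 promoter-driven luciferase light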
# IEC-6 cytotox cf: IEC-6 cytotoxicity, confirmation assay. shares compounds with IEC-6 tox. IEC-6 rat intestinal epithelial viability, luminescence. inhibition, % at 5 µM. 1,900 compounds, 63% hits;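 note: 0% = vehicle and 100% = reference cytotoxic drug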
# An asterisk follows results filed as active; · = not tested or not shown. The list is not random: actives were taken first. Their share in the collection is about 1.8%. Cut-off read from the data, not from the text of the source, unless noted: active = inhibition above about 22%; inactive = the rest.
SMILES,IEC-6 tox,APP transl inh,BaF3 tox,Ba/F3 V617F tox,KLF5 inh,IEC-6 cytotox cf
Cc1ccc2oc(C(=O)NCc3ccc(S(N)(=O)=O)cc3)cc(=O)c2c1,-12.8,·,·,·,-46.2,·
CCC(=O)N1CCc2cc(S(=O)(=O)CCC(=O)N3CCN(c4ccc(C(C)=O)cc4)CC3)ccc21,-6.9,·,·,·,-35.3,·
CCOC(=O)C1=C(C)NC(SC)=C(C#N)C1CC(C)C (stereo unspecified),70.4*,·,80.6*,85.0*,51.7,55.9*
CCCCC(Nc1ncnc2ccccc12)C(=O)O (stereo unspecified),-0.2,-3.4,4.3,-1.6,-41.5,·
COc1ccc(C(=O)NN=C2CCCC2)cc1OC,8.4,·,·,·,-31.7,·
COc1cc(-c2noc(C)c2C#CCO)cc(OC)c1OC,5.4,·,·,·,-11.8,·
CSc1ncc2ncn(C3OC(CO)C(O)C3O)c2n1 (stereo unspecified),-1.8,·,1.5,-2.4,7.2,·
Cn1c(=O)[nH]c(=O)c2c1nc(CN1CCN(c3cccc(Cl)c3)CC1)n2CCCc1ccccc1,-4.0,-16.7,1.4,-3.6,-10.7,·
COc1c(OC)c(O)c2c(=O)cc(-c3c(O)cccc3O)oc2c1OC,23.4*,9.8,37.0*,2.7,-4.5,2.6
CC/C(=N/O)C(=O)c1ccc(Br)cc1,-1.1,-13.4,4.8,1.9,-18.1,·
CCOc1ccc(N(C(C)C(=O)N2CCCC2)S(C)(=O)=O)cc1 (stereo unspecified),-4.1,·,·,·,-24.4,·
Cn1c(CO)cnc1S(=O)(=O)Cc1c(Cl)cccc1Cl,5.2,·,·,·,-8.5,·
O=C(c1c[nH]c2ccccc12)C(O)C(c1ccccc1)N1CCOCC1 (stereo unspecified),-3.3,-6.4,4.2,-3.8,-11.0,·
COc1ccc(C2=NOC(C(=O)NCc3ccco3)C2)cc1 (stereo unspecified),25.1*,25.0,3.1,-1.5,15.2,35.4*
COCCn1c(SC(C)C(=O)Nc2ncc(Cl)cc2Cl)nc2ccccc21 (stereo unspecified),24.4*,1.7,3.1,0.2,28.6,27.5*
C/C(=N\N=C1\NC(=O)C(Cc2ccccc2)S1)c1ccccc1 (stereo unspecified),1.8,4.1,5.9,0.2,-18.7,·
CCOc1ccc(-n2c(-c3ccc(OC)cc3)c[n+]3c2CCCCC3)cc1,22.3*,6.9,73.7*,97.1*,-15.6,26.5*
CC(NCC(O)COc1ccc2ccccc2c1)c1ccccc1 (stereo unspecified),53.0*,·,·,·,7.6,8.8
O=C(Cn1nc(C(=O)O)c2ccccc2c1=O)Nc1ccccc1C(F)(F)F,-4.2,·,·,·,-23.6,·
O=C(O)c1ccc(N/N=C/c2cc3ccccc3nc2Cl)cc1,22.4*,·,1.5,11.6,-76.1,31.3*
Cc1cc(C(=O)N2CCN(C/C=C/c3ccccc3)CC2)cs1,45.3*,-16.4,2.7,0.2,1.7,-16.0
COc1ccc(/C=c2\s/c(=C/C(=O)c3ccc(C)cc3)[nH]c2=O)cc1OC,2.2,-3.2,5.4,3.5,6.3,·
COc1cccc(-c2cc(=O)c3cc(NC(=O)c4ccc(N(C)C)cc4)ccc3[nH]2)c1,70.7*,92.0*,97.2*,91.1*,34.6,70.5*
CCOC(=O)C1=C(C)N=c2s/c(=C\c3ccc(O)c([N+](=O)[O-])c3)c(=O)n2C1c1ccccc1OC (stereo unspecified),-11.9,·,·,·,-3.0,·
O=C(Nc1ccc(Cl)cc1)c1cc(Br)ccc1OCC(=O)N1CCOCC1,9.0,·,·,·,12.1,·
SMILES,IEC-6 tox,APP transl inh,BaF3 tox,Ba/F3 V617F tox,KLF5 inh,IEC-6 cytotox cf
CCCCN1/C(=C/c2ccc3ccccc3[n+]2CC)Sc2ccccc21,41.6*,-7.7,80.4*,101.0*,6.8,14.1
CCOc1ccc(S(=O)(=O)NCc2ccncc2)cc1NC(=O)c1ccccc1F,3.3,·,·,·,-15.7,·
CC(C)CC(=O)Nc1nnc(S(=O)(=O)N2CCCCCC2)s1,-3.7,·,·,·,-18.2,·
C=CCN(C(=O)c1csnn1)C(C(=O)NC1CCCC1)c1ccccc1F (stereo unspecified),-0.6,·,·,·,-27.3,·
CCN(CC)S(=O)(=O)c1ccc(N2CCOCC2)c(NC(=O)C23CC4CC(CC(Cl)(C4)C2)C3)c1,-1.7,-1.4,5.6,-0.8,-22.5,·
Cc1ccc(NC(=O)C2c3ccccc3Oc3ccccc32)nc1,46.5*,11.4,13.1,1.1,-14.1,41.5*
Cc1ccc(C)c(NC(=S)N2CCC(NC(=O)c3ccccc3)CC2)c1,-7.3,·,·,·,-33.1,·
CC(=O)Nc1ccc(S(=O)(=O)NCCC(=O)OCc2ccc([N+](=O)[O-])cc2)cc1,2.5,·,·,·,-9.4,·
Cc1cc(C(=O)NC2CCCc3c2cnn3-c2cccc(C)c2C)n(C)n1 (stereo unspecified),36.0*,·,·,·,19.7,29.0*
O=C(Nc1ccc(N2CCN(C(=O)c3ccccc3)CC2)cc1)c1ccc([N+](=O)[O-])o1,85.0*,94.3*,76.8*,99.0*,22.6,34.9*
CN1CCN(c2ccc(NC(=O)c3ccc(-c4ccc(Br)cc4)o3)cc2)CC1,25.4*,2.3,10.3,6.2,-33.0,-6.3
CCN(CC)CC#Cc1ccc(C)cc1,-9.3,·,-1.6,-3.2,8.5,·
CCN(CC)CCC(C)OC(=O)c1ccc(O)cc1O (stereo unspecified),-4.7,8.7,-1.0,-1.0,-1.8,·
COc1ccccc1C(=O)Nc1nc2ccccc2s1,29.0*,·,·,·,21.7,27.8*
CCc1c(C(=O)NC2CCCc3ccccc32)[nH]c(C)c1C(C)=O (stereo unspecified),46.7*,·,·,·,25.1,18.1
COc1ccc(C(=O)NC2CCCc3ccccc32)cc1[N+](=O)[O-] (stereo unspecified),36.2*,·,·,·,19.1,7.2
N#Cc1cccc(NC(=O)COC(=O)CCc2nc3ccccc3c(=O)[nH]2)c1,3.0,-7.5,4.0,-1.9,-35.5,·
O=C(Nc1ccc(-c2nc3ncccc3o2)cc1)c1ccc([N+](=O)[O-])o1,80.0*,·,·,·,13.8,8.3
Fc1ccccc1OCC1CCCN(Cc2nc(CC3CC3)no2)C1 (stereo unspecified),-2.2,17.4,4.6,0.3,-25.9,·
CCN(CC)c1ccc(/C=N/NC(=O)CNC(=O)C2COc3ccccc3O2)c(O)c1 (stereo unspecified),51.7*,·,·,·,59.7,48.3*
CCC(Sc1nc2ncccc2[nH]1)C(=O)N1CCOCC1 (stereo unspecified),-3.7,·,·,·,-14.6,·
COc1ccc(CNC(=O)C/C(C)=N/NC(=O)c2cc(OC)cc(OC)c2)cc1,77.3*,·,·,·,39.0,5.3
CC(Oc1ccccc1F)C(=O)NNC(=O)CCNC(=O)c1ccccc1Cl (stereo unspecified),0.3,·,·,·,-8.0,·
NC(=O)COC(=O)c1ccccc1Nc1ccc(SC(F)F)cc1,16.5,-6.1,2.0,-3.7,-41.5,·
CCCC(=O)Nc1nc2ccc(S(=O)(=O)N3CCCCC3)cc2s1,53.6*,78.9*,78.7*,79.6*,48.8,58.7*
COc1cc(/C=N/Nc2snc(SC)c2C#N)cc(OC)c1OC,26.2*,8.3,4.7,4.4,-6.4,49.3*
Oc1ccc(CCNc2ncnc3ccc(Cl)cc23)cc1,22.6*,·,·,·,42.3,10.3
CC1CCC(=O)N(CCC#N)CC1 (stereo unspecified),-0.4,·,·,·,-20.8,·
Cc1ccc(CSCC(=O)NN=C2CCN(C)CC2)cc1,-3.0,-3.6,5.8,4.0,-8.2,·
CC(C)(C)C(=O)Cn1ncc(Br)c(Br)c1=O,29.4*,93.7*,-4.9,5.0,-18.6,8.8
